# Screening results from PubChem BioAssay.
# pPAFAH FP inh: pPAFAH enzyme inhibitors, primary screen, biochemical, fluorescence polarization, human; Platelet-activating factor acetylhydrolase (Homo sapiens), Q13093; recombinant pPAFAH, FP-rhodamine probe fluorescence polarization; inhibition, % at 3.39 µM; actives 1.5% (n = 330,000);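 active = inhibition above the mean inhibition across the screen plus 3 SD, cut at about 25% in these data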;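 note: inhibitors block binding of the rhodamine activity-based probe so polarization drops; 0% = enzyme with DMSO and 100% = wells lacking pPAFAH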
# Target sequence (Q13093 whole entry, looked up): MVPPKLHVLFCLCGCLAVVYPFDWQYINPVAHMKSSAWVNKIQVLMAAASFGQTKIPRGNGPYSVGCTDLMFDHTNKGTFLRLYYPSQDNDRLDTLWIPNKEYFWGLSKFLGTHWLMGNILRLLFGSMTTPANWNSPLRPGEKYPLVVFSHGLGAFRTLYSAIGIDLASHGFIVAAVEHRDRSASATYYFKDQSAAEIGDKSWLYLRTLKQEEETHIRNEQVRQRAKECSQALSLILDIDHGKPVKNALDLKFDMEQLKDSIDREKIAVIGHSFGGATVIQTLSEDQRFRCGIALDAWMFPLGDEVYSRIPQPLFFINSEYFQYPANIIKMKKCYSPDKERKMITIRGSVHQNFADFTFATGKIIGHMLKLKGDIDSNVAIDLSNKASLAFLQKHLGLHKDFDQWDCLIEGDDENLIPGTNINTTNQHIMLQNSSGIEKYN
# EBNA-1 inh: EBNA-1 DNA-binding inhibitors, primary screen, biochemical, fluorescence polarization | AID 1950, 2009 | inhibition, % at 14.8 µM | actives 0.34% (n = 300,000); in the data active = inhibition above about 28%
# PAFAH1B2 FP inh: PAFAH1B2 enzyme inhibitors, primary screen, biochemical, fluorescence polarization, human. Platelet-activating factor acetylhydrolase IB subunit alpha2 (Homo sapiens), P68402. recombinant PAFAH1B2, FP-rhodamine activity probe. inhibition, % at 3.39 µM. actives 1.2% (n = 340,000);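 active = inhibition above the mean of all tested compounds plus 3 SD, cut at about 24% in these data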;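 note: 0% = enzyme with DMSO and 100% = wells lacking PAFAH1B2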
# Target sequence (P68402 whole entry, looked up): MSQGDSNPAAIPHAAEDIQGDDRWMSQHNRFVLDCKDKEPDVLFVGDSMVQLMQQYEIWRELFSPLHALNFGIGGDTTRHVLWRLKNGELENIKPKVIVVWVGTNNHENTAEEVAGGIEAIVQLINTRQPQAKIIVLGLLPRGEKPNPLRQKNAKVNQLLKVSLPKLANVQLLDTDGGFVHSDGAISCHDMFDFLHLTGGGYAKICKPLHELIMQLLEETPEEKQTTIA
# PAFAH1B3 inh: PAFAH1B3 enzyme inhibitors, primary screen, biochemical, fluorescence polarization, human; Platelet-activating factor acetylhydrolase IB subunit alpha1 (Homo sapiens), Q15102; actives 0.28% (n = 340,000); inhibition, % at 3.39 µM; AID 492972, 2010; recombinant PAFAH1B3, FP-rhodamine probe;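 active = inhibition above the screen-wide average of all tested compounds plus 3 SD, cut at about 25% in these data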;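 note: 0% = enzyme with DMSO only and 100% = wells lacking PAFAH1B3 protein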
# ZTA counter: ZTA (EBV) inhibition in EBNA-1 counter-screen. AID 2234. inhibition, % at 11 µM. actives 0.15% (n = 320,000). P03206. ZTA-DNA binding, fluorescence polarization; in the data active = inhibition above about 33%
# PAFAH2 inh: PAFAH2 enzyme inhibitors, primary screen, biochemical, fluorescence polarization, human | recombinant PAFAH2, FP-rhodamine activity probe | inhibition, % at 3.39 µM | actives 0.99% (n = 340,000);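 active = inhibition above the mean over all tested compounds plus 3 SD, cut at about 30% in these data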;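 note: inhibitors block probe labeling of enzyme so polarization drops; 0% = enzyme with DMSO and 100% = wells lacking PAFAH2 protein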
# pPAFAH FP conf: pPAFAH (PLA2G7) enzyme inhibitors, confirmation, biochemical, fluorescence polarization, human; shares compounds with pPAFAH FP inh; recombinant pPAFAH, FP-Rh probe fluorescence polarization; inhibition, % at 3.39 µM; actives 72% (n = 2,300);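 active = mean inhibition of the triplicate above the hit cutoff set for the earlier primary screen, cut at about 25% in these data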;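 note: 0% = enzyme with DMSO and 100% = wells lacking pPAFAH enzyme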
# Numbers without * were called inactive; · = no result shown. Sampled rows, rich in hits. Any-hit rate of the full collection: about 2.9%.
SMILES,pPAFAH FP inh,EBNA-1 inh,PAFAH1B2 FP inh,PAFAH1B3 inh,ZTA counter,PAFAH2 inh,pPAFAH FP conf
O=Nc1c(O)[nH]c2ccc(F)cc12,7.7,10.2,6.9,21.3,-7.1,0.2,·
CC1=Nc2nc(N3CCCCC3)c(C#N)c3c4c(nc(c23)N1)N(c1ccc(C(C)C)cc1)C(=O)C4,63.3*,2.6,6.1,10.7,5.0,9.9,29.4*
CC(=O)c1ccc(NC(=O)COC(=O)C2C3CC4OC(=O)C2C4C3)cc1 (centres undefined),0.3,-5.6,-5.5,6.0,-5.2,25.3,·
O=C(OCC(=O)N1CCOCC1)c1cc(F)c(F)cc1Cl,1.8,1.7,1.2,-1.8,3.8,-3.2,·
N=C1SC(c2ccccc2)C(=O)N1c1ncc(Cc2ccccc2Cl)s1 (centres undefined),58.3*,0.8,13.3,-0.5,14.4,25.3,71.0*
COc1ccc(CCn2c(C)cc(C(=O)CSc3nc(N)cc(=O)[nH]3)c2C)cc1,35.3*,1.3,0.9,-1.9,-9.8,-4.2,31.2*
O=C(CCl)NCCN1C(=O)S/C(=C\c2cccnc2)C1=O,-1.3,5.0,-7.5,-1.9,-0.8,-1.2,·
COc1ccc(-n2c(C)cc(/C=C3\SC(=O)NC3=O)c2C)cc1,40.2*,0.6,-0.3,1.2,-11.2,0.9,23.1
COc1ccccc1NC(=O)c1cc2cc(Br)ccc2cc1O,41.9*,-2.1,14.2,29.1*,8.0,0.5,45.1*
O=C(CNC1CCCCCC1)Nc1ccc(N2CCCC2)cc1,5.3,-2.2,·,·,14.0,·,·
O=C(O)Cc1c[nH]c2cccc(O)c12,47.3*,-4.7,11.6,18.6,17.7,9.4,8.5
COc1cc(C=NNc2ccc(S(=O)(=O)Nc3ccccc3C(=O)O)cc2[N+](=O)[O-])ccc1O,62.8*,·,30.5*,20.8,·,47.5*,77.8*
COc1cc2[nH]c3c(N4CCN(c5ccc(Cl)cc5)CC4)ncnc3c2cc1OC,61.8*,6.7,12.4,38.5*,5.8,1.2,53.8*
Cc1ccc(-c2cc(C(=O)NN3CCOCC3)c3cc(Br)ccc3n2)o1,1.5,-1.4,3.4,9.4,-4.9,4.6,·
O=C(Oc1ccc2ccc(=O)oc2c1)C1CCCCC1,4.0,3.3,-1.2,-0.1,-8.8,2.6,·
CCCCC(=Nc1ccc(N)cc1)C1=C(O)C(C(=O)OC)C(C)(C)CC1=O (centres undefined),37.9*,3.0,9.6,14.4,-1.6,10.5,8.1
CCCCCCC[C@@H](C/C=C/CCC(=O)N(C)C/C(=C/Cl)C/C(=C\C(=O)N1C[C@H](O)CC1=O)OC)OC,41.0*,·,5.5,4.9,·,2.1,37.3*
COc1ccc(S(=O)(=O)N2CCCCC2)cc1NS(=O)(=O)c1ccccc1,-2.2,·,2.8,6.5,·,7.7,·
O=C(O)CC1S/C(=N/N=C/c2ccc(-c3ccc(Cl)c([N+](=O)[O-])c3)o2)NC1=O (centres undefined),35.8*,-2.7,-1.6,0.1,11.2,6.9,5.9
O=C(CN1C(=O)NC2(CCCC2)C1=O)NCCc1ccccc1,-2.3,·,5.7,10.7,·,4.7,·
COc1ccc(/C=N/NC(=O)CNC(=O)c2ccncc2)cc1,1.4,-3.6,3.0,8.0,9.3,8.2,·
Nc1c(C(=O)Nc2nc3ccccc3s2)sc2nc(-c3cccs3)ccc12,50.1*,9.2,9.1,6.3,-3.1,18.3,43.3*
O=C(COC(=O)c1cccnc1Cl)Nc1ncc(Cl)cc1Cl,3.6,3.4,5.5,0.0,-7.2,9.2,·
Cc1cc(/C=C2\SC(=S)NC2=O)c(C)n1-c1cccc(O)c1,45.1*,4.0,15.4,8.0,-10.6,20.4,49.5*
CCN(CC)C(=O)CSc1nc(O)cc(=O)n1C,0.9,7.1,2.1,0.8,8.0,2.2,·
SMILES,pPAFAH FP inh,EBNA-1 inh,PAFAH1B2 FP inh,PAFAH1B3 inh,ZTA counter,PAFAH2 inh,pPAFAH FP conf
CCc1nc(-c2ccccc2)cc(=O)[nH]1,40.1*,-7.2,-1.2,9.8,-4.8,4.1,3.8
CN(C(=S)NC(=O)C1CC1)c1ccc(O)cc1,61.4*,·,8.4,-2.2,-3.2,-0.9,2.0
Cc1cc(C(=O)OCC(=O)Nc2cc(S(=O)(=O)N(C)C)ccc2C)c(C)o1,5.4,0.5,·,·,13.3,·,·
Cc1cc(O)ccc1N=Cc1c(C(F)(F)F)[nH][nH]c1=O,74.3*,7.0,15.8,20.8,4.9,26.9,10.5
Cc1ccnc(NCc2ccccc2O)c1,41.3*,5.1,0.7,7.5,-8.6,4.0,0.9
CC(=O)N1CCN(c2ccc(NCc3ccc(-c4ccc(Br)cc4)o3)cc2)CC1,41.2*,·,7.1,12.2,·,8.2,26.2*
CCN(CC(=O)Nc1c(F)cccc1F)C(=O)CCSc1ccc(F)cc1,8.1,-1.6,10.5,-0.1,15.4,-0.7,·
Cc1c(C(=O)NCCSCc2cccc(C(F)(F)F)c2)cnn1-c1ccc(Cl)cc1,3.0,-6.7,1.0,5.3,-6.6,7.8,·
COc1ccccc1CCNC(=O)CSc1nc(=O)[nH]c2c1CCC2,0.2,8.1,0.5,2.5,4.9,2.1,·
CC(=O)C1[C@H](N(C)C)CC2C3CC=C4CC(O)CC[C@]4(C)C3CC[C@@]21C (some centres undefined),2.0,-2.0,3.2,-4.7,-2.2,0.9,·
CCOc1ccccc1CN1CCN(Cc2csc(C(C)=O)c2)CC1CCO (centres undefined),2.0,2.0,3.4,7.6,3.3,12.4,·
Cc1c(Cl)cccc1NCC(=O)NN=C1CCCC1,1.2,-21.4,-2.4,2.7,-20.8,3.0,·
CCOC(=O)c1cc(C#N)c(SCC(=O)c2cc(C#N)c(SC)nc2C)[nH]c1=O,13.6,3.4,4.3,9.1,-26.8,4.3,·
N#C/C(=C\c1cc(O)c(O)c(O)c1)C(N)=O,41.8*,0.0,8.5,15.4,9.3,11.7,11.4
CN(C(=O)c1cccnc1)c1nnc(-c2cccnc2)s1,42.0*,-2.0,1.8,-4.3,4.9,-0.5,3.0
O=[N+]([O-])c1cc(C(F)(F)F)ccc1NCCCCNS(=O)(=O)c1ccc2ccccc2c1,-5.8,-8.4,14.7,7.3,-18.2,-13.0,·
